In test [1] the target is T1, Aspartate--tRNA(Asp/Asn) ligase (Mycobacterium tuberculosis (strain ATCC 25618 / H37Rv)) (UniProt P9WFW3). Note: in the data most compounds retested in dose-response had high values.
T1 sequence (whole entry): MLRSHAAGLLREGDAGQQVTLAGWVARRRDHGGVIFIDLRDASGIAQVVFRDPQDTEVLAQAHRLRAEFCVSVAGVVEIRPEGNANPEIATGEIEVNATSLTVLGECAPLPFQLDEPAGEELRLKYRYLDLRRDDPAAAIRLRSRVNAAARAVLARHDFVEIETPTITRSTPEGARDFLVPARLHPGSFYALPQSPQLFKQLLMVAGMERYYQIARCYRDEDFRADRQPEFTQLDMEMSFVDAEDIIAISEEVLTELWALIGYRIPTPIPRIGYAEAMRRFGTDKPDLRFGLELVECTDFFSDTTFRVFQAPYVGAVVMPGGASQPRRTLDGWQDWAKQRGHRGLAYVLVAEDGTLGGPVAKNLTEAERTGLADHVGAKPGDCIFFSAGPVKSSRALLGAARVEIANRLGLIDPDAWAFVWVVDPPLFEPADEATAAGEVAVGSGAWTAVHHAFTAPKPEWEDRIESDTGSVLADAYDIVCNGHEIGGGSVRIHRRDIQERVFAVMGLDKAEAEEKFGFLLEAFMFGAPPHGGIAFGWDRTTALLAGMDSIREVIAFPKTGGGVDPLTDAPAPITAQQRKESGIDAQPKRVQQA
The test is described as follows: Assay for Asp RNA synthetase-1 from Mycobacterium tuberculosis. In kind it is functional. On the set-up: scale not given: direction of the effect not stated beside the values. The following applies: 30 µM.

Test [2] concerns the target Shiga toxin 2 (Escherichia coli O157:H7) (UniProt P09385+P09386). The test is described as follows: E. coli 0.157:H7 Shiga Toxin SOP - stx2 screening assay. In kind it is functional. On the set-up: scale not given: direction of the effect not stated beside the values. The following applies: 30 µM.

This is an account of results in ChEMBL document CHEMBL3988442, “University of Dundee, Small-Polar-MMV Screening Library” (2021).

`COCCn1cc(C(=O)N2CCCC2c2cc(C)no2)ccc1=O` (stereo not given): the Percent Effect in test [1] is -2.11%; in test [2], 3.38%.

`CCc1nc(C2CCCN2C(=O)CCn2cncn2)no1` (stereo not given): the Percent Effect worked out at 3.36% in test [1] and 5.08% in test [2].

Regarding `C1CC1c1nsc(N2CCN(C3CC3)CC2)n1`, the Percent Effect in test [1] is 2.04%; in test [2], -7.43%.

In the case of `Cc1nc(COC[C@@H]2CC[C@H]3[C@H](CCN3c3ncccn3)O2)cs1`, the Percent Effect in test [1] is 1.87%; in test [2] it was -14.4%.

As for `c1ccc(Cc2noc(CNC3CCc4ncnn4C3)n2)cc1` (stereo not given), the Percent Effect in test [1] was -0.932%; in test [2], 2.15%.

As for `CCN(CC)C(CNC(=O)c1ccc(S(C)(=O)=O)cc1)c1ccco1` (stereo not given), the Percent Effect in test [1] was -0.521%; in test [2], -4.44%.

Take `Cc1cc(=O)n(CC(=O)NCC2CCCO2)c(-c2cccc(Cl)c2)n1` (stereo not given): the Percent Effect was 8.05% in test [1] and -13.2% in test [2].

As to `Cc1nc(CN2CC3(CCN(c4ncc(F)cn4)C3)CC2=O)cs1` (stereo not given), the figures for the Percent Effect in test [1] and in test [2] were 3.16% and -4.09%, respectively.

For `Cc1ncc2c(n1)CN(CCCc1nc3ccccc3o1)CC2`, the Percent Effect in test [1] is 6.8%; in test [2], -10.6%.

Regarding `COCCN1C[C@H]2[C@@H](C1)N(Cc1ccc(C)o1)CC[C@H]2OC`, the Percent Effect in test [1] is -3.26%; in test [2] it was -28.9%.

As to `c1cnnc(N2CCCC(NCc3cn4ccccc4n3)C2)c1` (stereo not given), the Percent Effect is 2.13% in test [1] and -114% in test [2].

Consider `CCC(=O)Nc1ccc(C(C)NC(=O)COCCOC)cc1` (stereo not given), for which the figures for the Percent Effect in test [1] and in test [2] were 0.539% and -16.3%, respectively.

Regarding `COc1ccc(C(=O)NS(=O)(=O)c2cncc(Br)c2)cc1OC`, the Percent Effect came to 0.457% in test [1] and 3.4% in test [2].

With `O=C(c1ccn(-c2cccc(F)c2)n1)N1CCCC(n2cccn2)C1` (stereo not given), the Percent Effect in test [1] was -2.68%; in test [2], 1.81%.

In the case of `CCc1nnc2n1CCN(CC(=O)Nc1sccc1C#N)C2`, the Percent Effect is -0.787% in test [1] and 24.4% in test [2].

`COc1cccc(CCNC(=O)CN2CCCC2c2noc(C)n2)c1` (stereo not given): the results for the Percent Effect in test [1] and in test [2] were -0.962% and 22.4%, respectively.

In the case of `O=C(C[C@@H]1COC[C@H]2CN(Cc3ccc(F)cc3)C[C@@H]12)N1CCCCO1`, the Percent Effect in test [1] was 3.14%; in test [2] it was -37.2%.

Take `O=C(c1c[nH]c(=O)c(Cl)c1)N1C[C@@H]2CC[C@H](C1)N(Cc1ccccc1)C2`: the Percent Effect in test [1] was -1.71%; in test [2] it was 3.61%.

With `COc1ccc(C2=CCN(C(=O)CN(C)Cc3ccoc3)CC2)cc1`, the Percent Effect in test [1] is -8.11%; in test [2] it was -67.5%.

For the compound `CN1CCN(C2CCN(CCOc3ccc(F)cc3)CC2)C1=O`, the figures for the Percent Effect in test [1] and in test [2] were -2.61% and -5.38%, respectively.

As to `COc1cccc(OCCNC(=O)CN2CCN(C)CC2C)c1` (stereo not given), the Percent Effect in test [1] was -3.03%; in test [2], -14.9%.

Take `CC(NC(=O)NCC1(O)CCC1)c1ccc(OCC2CC2)c(F)c1` (stereo not given): the Percent Effect was -6.14% in test [1] and -4.99% in test [2].

For `Cc1cc(C)cc(NS(=O)(=O)c2cc3c(c(C(=O)O)c2)OCCO3)c1`, the Percent Effect in test [1] was 3.19%; in test [2], -24.3%.

For `Cc1csc(C2CCCN(C(=O)c3ccc(=O)n(C)n3)C2)n1` (stereo not given), the Percent Effect in test [1] was 3.09%; in test [2] it was -15.3%.

On to `CC(Cn1cccn1)NC(=O)Cc1cccs1` (stereo not given), for which the Percent Effect in test [1] was -2.6%; in test [2] it was -16.8%.

In the case of `O=C(CCCOc1ccc(F)cc1F)N1CCCC1Cn1cccn1` (stereo not given), the values for the Percent Effect in test [1] and in test [2] were -7.61% and 17.6%, respectively.

Regarding `CSc1ncccc1C(=O)NCc1ccc(CS(=O)(=O)NC(C)C)cc1`, the results for the Percent Effect in test [1] and in test [2] were 4% and 6.55%, respectively.

Take `CCc1nc(CN(C)CC2CCN(CC(C)O)CC2)no1` (stereo not given): the Percent Effect in test [1] is -3.85%; in test [2], 11%.

Turning to `Cc1ccccc1CC1(CO)CCCN(c2ncccc2C#N)C1` (stereo not given), the Percent Effect in test [1] is 3.07%; in test [2], -4.79%.

For the compound `Cc1cc(C)cc(N(C)S(=O)(=O)c2cc(C(=O)O)cs2)c1`, the Percent Effect was 2.79% in test [1] and -3.14% in test [2].

In the case of `COC(=O)c1sccc1S(=O)(=O)N1CCC(Oc2ncccc2Cl)CC1`, the Percent Effect in test [1] was -5.87%; in test [2], 4.83%.

`CN(C(=O)NCc1ccncc1)C1CCN(c2ccccc2)C1=O` (stereo not given): the Percent Effect is -3.08% in test [1] and -7.78% in test [2].

As for `CC(=O)N1CCN(c2cc(-c3ccccc3)nc3c(C)c(C)nn23)CC1`, the Percent Effect in test [1] is 2.46%; in test [2], -33.1%.

`N#CC1(C(=O)N2CCN(c3nccs3)CC2)CCCCC1`: the Percent Effect in test [1] is -2.57%; in test [2], 33.3%.

On to `COc1ccc(-n2ncc(C(=O)NCC3COC(C)(C)O3)c2N)cc1` (stereo not given), for which the Percent Effect was -2.49% in test [1] and 7.2% in test [2].

In the case of `O=C(NCCC(=O)N1CCCc2ccccc21)c1c(O)cc(F)cc1F`, the Percent Effect in test [1] was -3.63%; in test [2], -9.36%.

For the compound `CC(C)CN1CCC2(CCN(Cc3ccoc3)CC2)C1=O`, the values for the Percent Effect in test [1] and in test [2] were 6.3% and -11.6%, respectively.

On to `CS(=O)(=O)N1CCOCC2(CN(Cc3ccco3)CCO2)C1` (stereo not given), for which the figures for the Percent Effect in test [1] and in test [2] were -7.59% and -18.6%, respectively.

In the case of `Cc1cc(C)n(C2CN(CC(=O)N(C)Cc3ccc(C)o3)C2)n1`, the Percent Effect in test [1] was -0.898%; in test [2], 0.889%.

Take `CC(C)Oc1cccc(C(=O)C2CCCN(C(=O)c3ccccn3)C2)c1` (stereo not given): the Percent Effect in test [1] is -1.79%; in test [2] it was 6.16%.

As to `CC(C)c1nc(C2CCCN2C(=O)c2nccnc2N)no1` (stereo not given), the values for the Percent Effect in test [1] and in test [2] were -5.36% and -16.2%, respectively.

`Cc1cc(C2CCCN2CCCS(=O)(=O)c2ccccc2)no1` (stereo not given): the Percent Effect was -1.06% in test [1] and -12.2% in test [2].

As to `Cc1cc(C)n(CC2CN(CCOc3cccc(F)c3)CCO2)n1` (stereo not given), the results for the Percent Effect in test [1] and in test [2] were 3.93% and 36.7%, respectively.

For `CCc1ccc(S(=O)(=O)N2CCC3(CC(C(=O)NC)=NO3)C2)cc1` (stereo not given), the Percent Effect in test [1] was -3.62%; in test [2] it was -7.42%.

In the case of `CCc1nnsc1C(=O)NC1CCN(c2ccccn2)CC1`, the values for the Percent Effect in test [1] and in test [2] were -5.57% and -24.7%, respectively.
